# A selection: hits, their analogues and other compounds. The true share with any hit is near 4.7%.
# TRHR PAM – TRH receptor (human) allosteric enhancement; 360,000 compounds, 0.66% hits; enhancement, % at 2 µM; AID 493056; P34981; TRHR cells, fluo-8 calcium fluorescence, EC20 TRH enhancement; in the data active means enhancement above about 30%
# Target sequence (P34981 whole entry, looked up): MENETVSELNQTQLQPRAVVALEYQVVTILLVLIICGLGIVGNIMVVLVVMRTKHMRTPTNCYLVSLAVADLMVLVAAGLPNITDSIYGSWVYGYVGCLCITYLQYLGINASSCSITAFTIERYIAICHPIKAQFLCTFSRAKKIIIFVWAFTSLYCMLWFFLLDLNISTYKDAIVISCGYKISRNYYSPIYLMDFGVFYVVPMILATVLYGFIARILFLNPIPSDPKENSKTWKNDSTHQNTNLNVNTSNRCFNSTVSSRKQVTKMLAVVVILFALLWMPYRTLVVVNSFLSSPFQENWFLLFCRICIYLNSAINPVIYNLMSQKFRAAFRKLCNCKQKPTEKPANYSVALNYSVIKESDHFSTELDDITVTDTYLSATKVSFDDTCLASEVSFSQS
#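 TRHR-expressing cells loaded with fluo-8 calcium dye were read kinetically (ex 480/em 530) during compound addition, then stimulated with an EC20 of TRH (10 nM final). Enhancement of the Gq-mediated intracellular calcium response was scored.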
# D1 antagonist – human D1 dopamine receptor antagonism. P21728. HEK293 TREx D1 cells, calcium flux, dopamine EC80; stronger effect = lower value. activity change, negative = inhibition, % at 10 µM. 360,000 compounds, 3.2% hits; in the data active means activity change below about -30%
#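 Using tetracycline-induced force-coupled D1 Hek293 cells and a calcium dye, signals were followed for 180 s after compound, then for 180 s after EC80 dopamine, to detect inhibitors.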
# D1 potentiator – potentiators of human D1 dopamine receptor; P21728; HEK293 TREx D1 cells, calcium flux, dopamine EC20 potentiation; 360,000 compounds, 0.036% hits; potentiation, % at 10 µM; in the data active means potentiation above about 30%
# TRHR ag – activates the human TRH receptor. P34981. TRHR cells, calcium flux fluo-8, FDSS agonist mode. activation, % at 2 µM. 360,000 compounds, 0.18% hits
#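 TRHR-expressing cells loaded with fluo-8 calcium dye; 23 nL library compound pin-transferred, kinetic FDSS fluorescence (Ex 480/Em 530) recorded about 180 s for agonist-induced calcium release, before a 10 nM TRH EC20 addition for potentiator mode.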
# D1 agonist – human D1 receptor agonism; HEK293 T-REx D1 cells, calcium flux, agonist mode; activation, % at 2 µM; 360,000 compounds, 1% hits; P21728
#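 Tetracycline-induced HEK293 TREx D1 cells, force-coupled to calcium signalling, were dye-loaded with a no-wash calcium kit. Compound was pin-added after a 10 s baseline. Fluorescence was read kinetically at 1 cycle/s for 180 s, with calcium rises flagged as agonism.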
# A number is an active result; 0 = inactive; - = not tested or not shown; ! = a repeat was not active. Unless noted, no stated cut-off is given here; in the data, active means activation above about 30%; inactive means the rest.
SMILES,TRHR PAM,D1 antagonist,D1 potentiator,TRHR ag,D1 agonist
CC(C)CN(CC(C)C)C(=O)C1CCCN(S(=O)(=O)c2ccc3c(c2)oc(=O)n3C)C1 (configuration not stated),0,-30.9,0,0,0
CC(=O)c1c(C)[nH]c(C(=O)Nc2nc(-c3ccc(Cl)cc3)cs2)c1C,0,-32,0,0,0
C=CCN(c1ccccc1)S(=O)(=O)c1cccc(C(=O)Nc2nnc(SCC)s2)c1,0,-85.4,0,0,0
COc1ccc(CCN(C)C(=O)C2CC(=O)N(Cc3ccc(C)cc3)C2)cc1OC (configuration not stated),0,-34,-,0,0
CC(=O)Nc1ccc(S(=O)(=O)Nc2ccccc2N2CCOCC2)cc1Cl,0,0,0,0,0
O=C1[C@H]2C(c3ccccc3)=NN(c3ccccc3)[C@H]2C(=O)N1c1ccccc1,0,-45,0,0,0
Cc1[nH]c2ccccc2c1/C=N/NC(=O)c1cccs1,0,0,0,0,0
Cc1ccc(CNS(=O)(=O)c2cc(Br)cc3c2N(C(=O)C2CC2)CC3)cc1,0,0,0,0,0
Cc1ccc(-c2[nH]c3cc(C(N)=O)ccc3c(=O)c2O)cc1,0,-36,0,0,0
COCCNC(=O)c1cc2n(n1)CCCN(Cc1ccc(C)cc1)C2=O,0,0,0,0,0
Cc1ccc(S(=O)(=O)NC(=O)COc2cc(C)ccc2C(C)C)cc1,0,-44,0,0,0
CCOc1ccc(NC(=O)CSc2nnc(Cn3cnc([N+](=O)[O-])n3)n2C)cc1,0,0,0,0,0
O=C(Cc1ccc(NC(=O)N2CCSc3ncccc32)cc1)NCc1ccccc1,0,0,0,0,0
COC(=O)C1=C(C)N(Cc2ccccc2)C(=O)N[C@H]1c1ccccc1,0,0,0,0,100.4
CCn1cc(C(=O)N(C)c2cc(C)ccc2C)c2cc(OC)c(OC)cc2c1=O,0,-34,0,0,0
CCOc1ccccc1-c1nc(CN2CCCN(C(=O)c3ccco3)CC2)c(C)o1,0,-67.5,0,0,0
OC(COc1ccccc1F)CN1CCC(Cc2ccccc2)CC1 (configuration not stated),0,-42,0,0,0
O=C(CSc1nnc(-c2ccc(F)cc2)o1)N1CCCc2ccccc21,0,0,0,0,0
CCN(CC)c1ccc(/C=C(/C#N)C(=O)NCc2ccccc2)o1,0,0,0,58.7,152.0
COc1ccc(NC(=S)NCc2ccc(F)cc2)c(OC)c1,0,-31,0,0,0
O=S(=O)(NCCSc1nc2ccccc2o1)c1ccccc1,0,-33,0,0,0
COc1ccc(CNC(=O)C(C)Sc2ccc(S(=O)(=O)N3CCOCC3)cn2)cc1 (configuration not stated),0,-32,0,0,0
Cc1ccc(C)c(NC(=O)CSc2ncc3c(n2)-c2ccc(Cl)cc2N(C)S3(=O)=O)c1,0,0,0,0,0
COc1ccc(C2=NN(CCC(=O)NC3CCCCCC3)C(=O)CC2)cc1,0,-33,0,0,0
CC(C)c1nc2ccc(C(=O)NCc3ccc(F)cc3)cc2o1,0,0,0,0,0
SMILES,TRHR PAM,D1 antagonist,D1 potentiator,TRHR ag,D1 agonist
CC(C)(C)c1ccc(C(=O)OC/C(O)=C(\C#N)c2nc3ccccc3s2)cc1,0,-75,0,0,0
O=C(Nc1ccc(F)cc1)c1cc(S(=O)(=O)N2CCOCC2)cs1,0,-61,0,0,0
CCOc1cccc(NC(=O)C2CC(=O)N(C)C(=Nc3cccc(OC)c3)S2)c1 (configuration not stated),0,0,0,0,0
COc1ccc(N(C)S(=O)(=O)c2cccc(C(=O)NCc3ccc(C)cc3)c2)cc1,0,-31.8,0,0,0
CCOc1ccc(N(CC(=O)Nc2ccccc2CC)S(=O)(=O)c2c(C)noc2C)cc1,0,0,0,0,0
Cc1c(C(=O)N2CCCC2)sc(NC(=O)c2ccc(Cl)cc2)c1C#N,0,-64,0,0,0
CCOC(=O)c1c(NC(=O)CSc2nnnn2-c2ccccc2)sc2c1CC(C)(C)NC2(C)C,0,0,0,0,0
O=C(Nc1ccc(Cl)cc1)Nc1nc(-c2ccccc2O)cs1,0,-37,0,0,0
N#Cc1nc(Cc2cccc3ccccc23)oc1NCCCN1CCOCC1,0,-42,0,0,0
COc1ccc(S(=O)(=O)N(C)CC(=O)NCCC2=CCCCC2)cc1OC,0,0,0,0,0
CC1CCCCN1S(=O)(=O)c1ccc(C(=O)N2CCOCC2)cc1 (configuration not stated),33.0,0,0,0,0
CC(C)(C)NC(=O)C(c1ccncc1)N(Cc1cccs1)C(=O)Cn1nnc(-c2ccc(F)cc2)n1 (configuration not stated),0,-33,0,0,0
CC(C)NC(=O)C1CCCN(S(=O)(=O)c2cccs2)C1 (configuration not stated),0,0,0,0,0
CCSC1=NCCN1C(=O)Cc1ccc(-c2ccccc2)cc1,0,-44,0,0,0
CNC(=O)c1c(NC(=O)c2cc(=O)c3ccccc3o2)sc2c1CCC2,0,0,0,0,0
N#Cc1ccccc1NC(=O)COC(=O)c1ccc(F)cc1F,0,0,0,0,0
CC(=O)N1N=C(c2ccccc2)CC1c1cccs1 (configuration not stated),0,0,0,0,0
CCn1c(NCc2ccco2)nc2ccccc21,0,0,0,0,0
CC1=C(C(=O)Nc2ccccc2)C(c2cccc(O)c2)n2nc(-c3ccccc3Cl)nc2N1 (configuration not stated),0,0,0,0,0
Cc1ccsc1CN(C(=O)c1ccc(OCC(C)C)cc1)C1CCS(=O)(=O)C1 (configuration not stated),0,0,0,0,0
COc1ccc(S(=O)(=O)Oc2ccc3c(c2)O/C(=C\c2cccnc2)C3=O)cc1,0,0,0,0,0
CC(C)[C@H](NC(=O)C1CCN(S(=O)(=O)c2ccccc2)CC1)C(=O)NCc1ccccc1,0,-45,0,0,0
COc1cc(/C=C2\SC(=S)N(NC(=O)c3ccncc3)C2=O)ccc1O,0,0,0,0,0
COc1ccc(-c2cc3onc(-c4c(Cl)cccc4Cl)c3c(=O)n2C)cc1,0,-33,0,0,0
CC1CCC2(CC1)NC(=O)N(CC(=O)N1CCN(S(=O)(=O)c3ccc4c(c3)CCC4)CC1)C2=O (configuration not stated),0,0,0,0,0
